BAZ2B inh = blocks human BAZ2B. Q9UIF8. 360,000 compounds, 4.4% hits. AlphaScreen BAZ2B-H3K14Ac peptide displacement. Potency, µM (titrated, usually from 114 µM), for inactives: at the highest dose activity change, negative = inhibition, most hits filed as inhibitors. AID 504333; also: % is scaled to controls: 0 for no effect and ±100 for the full control effect; nearly all actives have a fitted effect of over 60% in size
Target sequence (Q9UIF8 whole entry, looked up): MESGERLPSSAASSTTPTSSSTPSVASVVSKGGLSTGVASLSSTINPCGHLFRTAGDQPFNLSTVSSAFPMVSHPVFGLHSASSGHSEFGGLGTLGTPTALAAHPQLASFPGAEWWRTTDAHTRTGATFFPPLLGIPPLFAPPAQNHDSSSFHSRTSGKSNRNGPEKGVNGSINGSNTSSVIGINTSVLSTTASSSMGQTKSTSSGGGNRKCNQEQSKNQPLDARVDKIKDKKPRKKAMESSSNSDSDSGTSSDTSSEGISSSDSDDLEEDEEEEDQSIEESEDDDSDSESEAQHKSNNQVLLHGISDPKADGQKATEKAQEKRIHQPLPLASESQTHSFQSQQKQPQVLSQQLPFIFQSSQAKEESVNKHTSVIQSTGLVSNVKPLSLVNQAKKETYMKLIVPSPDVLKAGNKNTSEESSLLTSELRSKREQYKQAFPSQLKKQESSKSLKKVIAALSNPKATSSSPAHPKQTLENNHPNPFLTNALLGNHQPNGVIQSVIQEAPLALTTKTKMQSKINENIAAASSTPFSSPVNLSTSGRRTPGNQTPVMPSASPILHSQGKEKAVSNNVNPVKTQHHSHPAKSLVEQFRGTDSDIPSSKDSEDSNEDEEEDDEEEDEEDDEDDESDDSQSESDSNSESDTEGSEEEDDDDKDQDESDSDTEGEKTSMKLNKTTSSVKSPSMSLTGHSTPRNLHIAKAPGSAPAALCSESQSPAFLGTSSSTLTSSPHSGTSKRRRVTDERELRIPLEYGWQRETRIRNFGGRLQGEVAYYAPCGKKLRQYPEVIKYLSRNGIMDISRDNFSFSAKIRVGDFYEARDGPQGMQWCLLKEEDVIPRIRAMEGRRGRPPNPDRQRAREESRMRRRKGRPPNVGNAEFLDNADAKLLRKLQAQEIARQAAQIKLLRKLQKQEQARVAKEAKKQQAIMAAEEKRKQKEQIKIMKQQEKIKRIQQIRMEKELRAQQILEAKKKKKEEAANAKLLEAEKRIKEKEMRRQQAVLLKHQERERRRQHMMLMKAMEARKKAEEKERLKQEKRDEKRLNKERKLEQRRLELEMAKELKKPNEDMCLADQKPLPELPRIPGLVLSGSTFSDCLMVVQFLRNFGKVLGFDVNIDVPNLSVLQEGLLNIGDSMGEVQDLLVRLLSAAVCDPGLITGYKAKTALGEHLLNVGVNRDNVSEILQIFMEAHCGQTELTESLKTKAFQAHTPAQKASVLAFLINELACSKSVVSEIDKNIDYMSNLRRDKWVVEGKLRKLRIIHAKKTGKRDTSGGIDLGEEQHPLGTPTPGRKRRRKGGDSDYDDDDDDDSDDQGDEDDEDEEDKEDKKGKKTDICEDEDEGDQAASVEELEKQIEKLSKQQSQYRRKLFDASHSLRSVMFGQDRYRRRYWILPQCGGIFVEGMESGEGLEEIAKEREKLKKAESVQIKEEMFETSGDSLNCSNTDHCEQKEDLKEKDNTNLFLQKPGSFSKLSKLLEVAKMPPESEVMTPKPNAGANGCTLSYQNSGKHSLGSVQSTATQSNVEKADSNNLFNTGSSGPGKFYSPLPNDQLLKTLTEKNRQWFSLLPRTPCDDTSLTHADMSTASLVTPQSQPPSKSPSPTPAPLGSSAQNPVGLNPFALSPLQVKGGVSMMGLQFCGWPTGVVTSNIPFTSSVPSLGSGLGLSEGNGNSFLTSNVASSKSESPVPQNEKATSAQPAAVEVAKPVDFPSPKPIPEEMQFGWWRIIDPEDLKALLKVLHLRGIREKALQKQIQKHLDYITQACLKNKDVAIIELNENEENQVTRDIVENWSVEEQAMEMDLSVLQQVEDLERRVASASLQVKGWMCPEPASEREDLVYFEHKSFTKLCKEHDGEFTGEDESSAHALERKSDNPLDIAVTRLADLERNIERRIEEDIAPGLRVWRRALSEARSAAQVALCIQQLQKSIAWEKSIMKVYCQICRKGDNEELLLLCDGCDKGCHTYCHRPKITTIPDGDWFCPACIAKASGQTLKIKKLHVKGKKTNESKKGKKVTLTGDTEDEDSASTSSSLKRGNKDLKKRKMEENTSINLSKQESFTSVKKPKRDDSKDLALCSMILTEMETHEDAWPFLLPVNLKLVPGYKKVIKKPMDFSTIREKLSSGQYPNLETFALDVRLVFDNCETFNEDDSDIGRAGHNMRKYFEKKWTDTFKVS
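BAZ2B (50 nM) with biotin-H3(5-23)K14Ac peptide (50 nM) in PBS pH 7.4, 0.01% Tween-20, preformed 30 min, then compound 30 min at room temperature; top concentration 110uM. AlphaScreen streptavidin donor/nickel chelate acceptor beads (10 ug/mL final), 20 min dark, signal read.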
G9a inh = inhibitors of human histone lysine methyltransferase G9a; 350,000 compounds, 8.8% hits; G9a H3K9 monomethylation, AlphaScreen, 2 h; Potency, µM (doses to about 102 µM), inactives show at the top dose activity, negative = inhibition, usual class: inhibitors; also: % is scaled to controls: 0 for no effect and ±100 for the full control effect; nearly all actives have a fitted effect of over 75% in size
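G9a (20 nM) was preincubated 15 min with compound, then reacted 2 h at room temperature with 500 nM biotin-H3K9 peptide and 20 µM SAM. Monomethyl-H3K9 detected by AlphaScreen using anti-H3K9me1 antibody.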
JMJD2A Tudor inh = JMJD2A Tudor domain (human) inhibition | 390,000 compounds, 4.4% hits | O75164 | AlphaScreen JMJD2A-Tudor / H3K4me3 peptide binding | Potency, µM (highest dose often 114 µM), inactives show at the highest dose activity change, negative = inhibition, usual class: inhibitors | AID 504339; also: % is scaled to controls: 0 for no effect and ±100 for the full control effect; nearly all actives have a fitted effect of over 50% in size
HP1b chromo inh = inhibitors of HP1-beta chromodomain binding to methylated histone tails; P83916; AlphaScreen HP1-beta / biotin-H3K9me3 peptide binding; Potency, µM (series often up to 114 µM), without a hit: at the highest dose activity change, negative = inhibition, actives largely listed as inhibitors; 390,000 compounds, 0.56% hits; AID 540317; also: nearly all actives have a fitted effect of over 70% in size
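HP1-beta protein (50 nM final) preincubated 30 min at room temperature with biotinylated H3(1-18)K9me3 peptide (50 nM) in PBS pH 7.4, 0.01% Tween-20, then compound added for 30 min. AlphaScreen streptavidin donor/nickel chelate acceptor beads (10 ug/mL final), 30 min dark, luminescence read.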
Sfp inh = Sfp phosphopantetheinyl transferase inhibition | Biochemical Sfp PPTase activity, qHTS | Q9F4F7 | Potency, µM, for the others: largest response in the series, negative = inhibition, most hits filed as inhibitors | 310,000 compounds, 3.5% hits | AID 1490;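 also: the enzyme is Sfp with the accession as filed and its product quenches rhodamine fluorescence; 0% = enzyme reaction without inhibitor and -100% = no enzyme wells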
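Reaction rates are the 30-min fluorescence difference (ex 525, em 598 nm) in wells containing 15 nM Sfp, 5 uM rhodamine-CoA and 12.5 uM BHQ-2-YbbR at pH 7.6 with 10 mM MgCl2.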
L3MBTL1 inh = L3MBTL1 (human) inhibition; AlphaScreen L3MBTL1–H3K9me1 peptide binding; 230,000 compounds, 0.66% hits; Potency, µM (titrated, usually from 57.1 µM), for inactives: at the highest dose activity, negative = inhibition, usual class: inhibitors; AID 485360; Q9Y468; also: % is scaled to controls: 0 for no effect and ±100 for the full control effect; nearly all actives have a fitted effect of over 60% in size
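AlphaScreen assay: L3MBTL1 (50 nM final) was preincubated 30 min at room temperature with biotinylated H3(1-15)K9me1 peptide (75 nM final), then 30 min with library compounds; streptavidin donor and nickel chelate acceptor beads (10 ug/mL final) added, 30 min dark.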
Starred values were filed as active, the others as inactive; ! = not confirmed by another sample; [ ] = another dose, or the depositor's remark. Shown are actives, neighbours in structure and some others; about 12% of the full set was active somewhere. Calls follow the shape of the dose curve; as a rule, active = well fitted curve in the direction sought with a large enough effect; inconclusive = small, poorly fitted or top-dose-only effect, or another doubt; inactive = no such curve, though single readings can be large; an effect the other way counts as inactive or inconclusive. Potency is read from the fitted curve at half-maximal effect.

For CCc1ccc(S(=O)(=O)c2cnc3ccc(OC)cc3c2N2CCCC(C)C2)cc1 (configuration not stated) the results were BAZ2B inh -12%, G9a inh -11%[59 µM], JMJD2A Tudor inh -8% and HP1b chromo inh 24%.
O=C(O)/C=C/C(=O)Nc1ccc(Cl)cc1C(=O)c1ccccc1 was read as BAZ2B inh -9%, G9a inh 32µM*, JMJD2A Tudor inh 1%, HP1b chromo inh 49%, Sfp inh 79µM* and L3MBTL1 inh -1%.
Screening CCOc1cc(/C=C2/SC(=S)NC2=O)ccc1OC(=O)c1ccco1 returned BAZ2B inh 40µM*, G9a inh 13µM*, JMJD2A Tudor inh inconclusive, HP1b chromo inh inconclusive, Sfp inh 40µM* and L3MBTL1 inh -25%.
`Oc1ccc(-c2csc(Nc3ncccn3)n2)c(O)c1` gave G9a inh -8%, JMJD2A Tudor inh 3%, HP1b chromo inh 51%, Sfp inh 50µM* and L3MBTL1 inh 5%.
For COC(=O)c1ccccc1SCC(=O)Nc1ccc(N2CCOCC2)cc1 the results were BAZ2B inh -25%, G9a inh 79µM*, JMJD2A Tudor inh -21%, HP1b chromo inh -5% and Sfp inh 2%.
Screening CCCCNc1nc2c(S(=O)(=O)c3ccc(Br)cc3)nnn2c2ccsc12 returned BAZ2B inh -19%, G9a inh -22%[59 µM], JMJD2A Tudor inh -14% and HP1b chromo inh 19%.
`Cn1c(=O)c2c(-c3ccccc3)n(Cc3cccnc3)cc2n(C)c1=O` gave BAZ2B inh 2%, G9a inh 10µM*, JMJD2A Tudor inh -18%, HP1b chromo inh 36%, Sfp inh -4% and L3MBTL1 inh 2%.
Nc1c(C(=O)O)cnc2c(-c3ccc(Cl)cc3)cnn12 was read as BAZ2B inh 28µM*, G9a inh inconclusive, JMJD2A Tudor inh 28µM*, HP1b chromo inh -4%, Sfp inh -5% and L3MBTL1 inh -6%.
Screening CC(C)C[C@@H](CC(=O)N[C@@H](CCC(=O)O)CC(=O)O)NC(=O)[C@@H]1CCCC[C@H]1NC(=O)C[C@H](CCCN)NC(=O)C[C@H](CO)NC(=O)[C@@H]1CCCC[C@H]1N returned Sfp inh -16%.
Screening CC(C)(C)c1[nH]nc2c1C(c1ccco1)C(C#N)=C(N)O2 (configuration not stated) returned BAZ2B inh inconclusive, G9a inh inconclusive, JMJD2A Tudor inh 1%, HP1b chromo inh 23%, Sfp inh 14% and L3MBTL1 inh -9%.
Screening COc1cc(Br)cc(CN2CCN(c3ncccn3)CC2)c1O returned BAZ2B inh -8%, G9a inh inconclusive, JMJD2A Tudor inh -25%, HP1b chromo inh 29%, Sfp inh -6% and L3MBTL1 inh -1%.
For NNc1ccc(Cc2ccc(Cl)cc2Cl)nn1 the results were BAZ2B inh 2.8µM*, G9a inh -24%, JMJD2A Tudor inh 28µM*, HP1b chromo inh 23%, Sfp inh 6% and L3MBTL1 inh 13µM*.
CCn1ccc2cc(S(=O)(=O)N3CCCN(C(=O)NCC(=O)OC)CC3)ccc21 was read as BAZ2B inh 0%, G9a inh 5%[59 µM], JMJD2A Tudor inh -5% and HP1b chromo inh 25%[57 µM].
Screening COc1cc(OC)cc(-c2n[nH]c(=S)n2-c2cc(OC)ccc2OC)c1 returned BAZ2B inh -1%, G9a inh inconclusive, JMJD2A Tudor inh 7.9µM*, HP1b chromo inh 20% and Sfp inh -2%.
Cc1c(NC(=S)NC(=O)c2ccccc2)c(=O)n(-c2ccccc2)n1C was read as JMJD2A Tudor inh 10% and HP1b chromo inh 20%.
`O=C(CSc1ccccc1F)Nc1ccc(N2CCOCC2)cc1` gave BAZ2B inh 13%, G9a inh inconclusive, JMJD2A Tudor inh -16%, HP1b chromo inh 29% and L3MBTL1 inh -1%.
CCOc1ccc(NC(=S)Nc2cccc3cnccc23)cc1 was read as BAZ2B inh -14%, G9a inh inconclusive, JMJD2A Tudor inh -13%, HP1b chromo inh -11%, Sfp inh inconclusive and L3MBTL1 inh -5%.
`CCOc1ccc(/C=C/c2nc3ccccc3n2S(=O)(=O)c2cccc(Cl)c2)cc1` gave G9a inh -4%[59 µM], JMJD2A Tudor inh -14% and HP1b chromo inh 24%.
`COc1ccc(NC(=O)Cn2c(=O)n(CCC(=O)NCCc3ccc(OC)c(OC)c3)c(=O)c3ccccc32)cc1Cl` gave BAZ2B inh 2%, G9a inh 5%[59 µM], JMJD2A Tudor inh 4% and HP1b chromo inh 30%.
CCOC(=O)N1CCc2c(sc(NCc3sccc3C)c2C(=O)Nc2ccccc2OCC)C1 was read as BAZ2B inh -23%, G9a inh 8.9µM*, JMJD2A Tudor inh inconclusive and HP1b chromo inh 7%.
Screening CCC(=O)Nc1ccc(NCc2ccc(-c3ccccc3)cc2)cc1 returned BAZ2B inh -27%, G9a inh 25µM*, JMJD2A Tudor inh inconclusive, HP1b chromo inh 4%, Sfp inh -5% and L3MBTL1 inh -2%.
For COc1ccc(S(=O)(=O)c2c(O)c3ccc(C(=O)Nc4ccccc4Cl)cc3[nH]c2=O)cc1 the results were BAZ2B inh -2%, G9a inh 18%[59 µM], JMJD2A Tudor inh inconclusive, HP1b chromo inh 49% and Sfp inh 18%.
CCOC(=O)C1CCN(C(=O)CCS(=O)(=O)Cc2ccccc2)CC1 was read as BAZ2B inh 0%, G9a inh 50µM*, JMJD2A Tudor inh -9%, HP1b chromo inh 13% and Sfp inh 17%.
For COc1ccccc1Cc1nc2ccccc2nc1SCC(=O)N1CCN(c2ccccc2)CC1 the results were BAZ2B inh inconclusive, G9a inh -20%[59 µM], JMJD2A Tudor inh -23% and HP1b chromo inh 0%[57 µM].
Screening COc1ccccc1C(=O)Nc1ccc(S(=O)(=O)Nc2cc(C)nc(C)n2)cc1 returned BAZ2B inh 5%, G9a inh 2%[12.7 µM], JMJD2A Tudor inh -1%, HP1b chromo inh 28% and Sfp inh 12%.
Screening CCCOc1ccccc1NC(=O)/C=C/C(N)=O returned BAZ2B inh 9%, G9a inh 35µM*, JMJD2A Tudor inh -5%, HP1b chromo inh 15% and Sfp inh -25%.
Screening COc1ccc(/C=C/C(=O)c2ccccc2O)cc1 returned BAZ2B inh inconclusive, G9a inh 45µM*, JMJD2A Tudor inh 63µM*, HP1b chromo inh -21%, Sfp inh inconclusive and L3MBTL1 inh -11%.
Screening S=c1cn[nH]c2ccccc12 returned JMJD2A Tudor inh 4.5µM* and HP1b chromo inh 89µM*.

Screening data: PubChem, National Center for Advancing Translational Sciences (NCATS)
